Experimental data reported in PubChem BioAssay (NCATS).
“And” between values parts separate entries of the source, which are not always exact repeats. Identical values can stand only once. Inconclusive results are not listed. Entries that show only a call come without a potency. The source made the active and inactive calls. Calls come from the whole dose curve; as a rule, active = well fitted inhibition curve with a large enough effect; inconclusive = small, poorly fitted or top-dose-only effect; inactive = flat fitted curve, though single readings scatter.
Potency is the fitted concentration of half-maximal effect.

Experiment: P-glycoprotein substrates identified in KB-8-5-11 adenocarcinoma cell line, qHTS therapeutic library screen (AID 1346987); note: nearly all actives have a fitted effect of over 65% in size
Details: KB-8-5-11 (P-gp overexpressing) viability, CellTiter-Glo, 72 h; series mostly up to 44.5 µM
Method in brief: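 Compounds are pinned in dose-response onto KB-8-5-11 cells (500 cells/well, colchicine-free medium) and left 72 h at 37 degree C. CellTiter-Glo luminescence then yields AC50 values.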
In the case of `CCC(=O)OCC(=O)[C@@]1(OC(=O)CC)[C@H](C)C[C@H]2[C@H]3[C@H]([C@@H](O)C[C@@]21C)[C@@]1(C)C=CC(=O)C=C1C[C@H]3Cl`, the Potency is reported as “inactive”.
In the case of `COc1cccc2c1CCC[C@H]2CN(C)CCc1ccc2ccoc2c1`, the Potency is reported as “inactive”.
In the case of `C=C1CCC2C(C)(CO[C@@H]3O[C@H](CO)[C@@H](O)[C@H](O)[C@H]3O)C(O)CCC2(C)C1C(=O)CC1=CCOC1=O` (some centres not stated), the Potency is reported as “inactive”.
In the case of `COc1c(C(CC(C)C)OC(C)=O)ccc(Oc2c(O)cc(C)cc2/C=C/C(C)=O)c1C(=O)O` (configuration not stated), the Potency is reported as “inactive”.
For `C=C1C(O[C@@H]2O[C@H](CO)[C@@H](O)[C@H](O)[C@@H]2O)CC2C(C)(C)C(O)CCC2(C)C1CC/C(C)=C\CO` (some centres not stated), the Potency was “inactive”.
For `O=C(O)C[C@H](O)C[C@H](O)/C=C/c1c(C2CC2)nc2ccccc2c1-c1ccc(F)cc1`, the Potency was 8.2 µM (active) and 5.17 µM (active).
In the case of `CO[C@H](C(=O)[C@@H](O)[C@@H](C)O)C1Cc2cc3cc(O[C@H]4C[C@@H](O[C@H]5C[C@@H](O)[C@H](O)[C@@H](C)O5)[C@@H](O)[C@@H](C)O4)c(C)c(O)c3c(O)c2C(=O)[C@H]1O[C@H]1C[C@@H](O[C@H]2C[C@@H](O[C@H]3C[C@](C)(O)[C@H](O)[C@@H](C)O3)[C@H](O)[C@@H](C)O2)[C@H](O)[C@@H](C)O1` (some centres not stated), the Potency is reported as “inactive”.
For `COc1c2c(c(C)c3c1C(=O)OC3)OC1(C)CC(O)C3(O)C(C)(C)OC(=O)CCC3(C)C1C2` (configuration not stated), the Potency was “inactive”.
With `COc1cc(C(=O)OC[C@H]2O[C@H](O[C@@]3(CO)O[C@@H](CO)[C@H](O)[C@H]3O)[C@H](O)[C@@H](O)[C@@H]2O)ccc1O` the Potency was “inactive”.
In the case of `C=C1CC2C3(C)C(O)CC(=O)C(C)(C)C3C(OC(C)=O)C(OC(C)=O)C2(C)C2C(=O)OC(C)(C(=O)OC)C(=O)C12C` (configuration not stated), the Potency is reported as “inactive”.
With `C[C@]1(O)CC[C@@H]2C(C(=O)O)=CO[C@@H](O[C@@H]3O[C@H](COC(=O)c4ccc(O)cc4)[C@@H](O)[C@H](O)[C@H]3O)[C@@H]21` the Potency was “inactive”.
For `CCOC(=O)N1CCC(NCCNC(=O)c2ccccc2C)CC1`, the Potency was “inactive”.
